# The full list was thinned out, with hits kept by preference.
# miR-122 inh = activators of miR-122 sensor in Huh7 cells; AID 623901; 340,000 tested, 0.14% active; Huh7 psiCHECK-miR122 Renilla luciferase sensor, 48 h; activation, % at 12.5 µM;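 active = mean activation of 30% or more, with every replicate also reaching 30%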;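 also: 0% = median of neutral control wells and 100% = median of positive control wells; higher luciferase signal means stronger suppression of miR-122 activity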
# * marks the source's active call; other numbers are inactive results.
SMILES,miR-122 inh
C[C@@H]1CN([C@H](C)CO)S(=O)(=O)c2ccc(C#Cc3ccncc3)cc2O[C@@H]1CN(C)C(=O)C1CCCCC1,18.9
COc1ccc(NC(=O)N(C)C[C@@H]2Oc3ncc(C4=CCCC4)cc3C(=O)N([C@H](C)CO)C[C@@H]2C)cc1,3.9
C[C@H](CO)N1C[C@H](C)[C@@H](CN(C)CC2CCCCC2)Oc2c(NC(=O)c3ccncc3)cccc2C1=O,-127.2
CCCNC(=O)N(C)C[C@H]1Oc2ncc(C#Cc3ccccc3F)cc2C(=O)N([C@H](C)CO)C[C@H]1C,7.3
COc1cccc(-c2cnc3c(c2)C(=O)N([C@@H](C)CO)C[C@H](C)[C@H](CN(C)CC2CCOCC2)O3)c1,8.4
C[C@H]1CN([C@@H](C)CO)S(=O)(=O)c2ccc(C3=CCCCC3)cc2O[C@@H]1CN(C)S(C)(=O)=O,-9.8
C[C@@H]1CN([C@@H](C)CO)S(=O)(=O)c2ccc(C#CC3CC3)cc2O[C@H]1CN(C)Cc1ccccn1,-0.2
C[C@@H]1CN([C@H](C)CO)C(=O)c2cc(-c3cccc(F)c3)cnc2O[C@H]1CN(C)Cc1ccncc1,5.5
C[C@@H]1CN([C@H](C)CO)S(=O)(=O)c2ccc(C3=CCCC3)cc2O[C@@H]1CN(C)C(=O)Cc1ccncc1,33.0*
CO[C@@H]1CN(C)C(=O)c2cc(NC(=O)NC(C)C)ccc2OC[C@@H](C)N(C(=O)NC(C)C)C[C@@H]1C,-0.1
C[C@@H]1CN([C@H](C)CO)S(=O)(=O)c2ccc(C#C[C@@H](C)O)cc2O[C@@H]1CN(C)C(=O)c1ccncc1,7.9
C[C@@H]1CN([C@@H](C)CO)C(=O)c2cc(C#Cc3ccccc3)cnc2O[C@@H]1CN(C)C(=O)c1ccccn1,1.8
COc1cccc(N2CCN(C(=S)Nc3cccc(C)c3)CC2)c1,-120.7
C[C@H]1CN([C@@H](C)CO)C(=O)c2cc(C#CC3CC3)cnc2O[C@@H]1CN(C)Cc1ccncc1,0.1
CCC(=O)N(C)C[C@@H]1Oc2cc(C#C[C@@H](C)O)ccc2S(=O)(=O)N([C@H](C)CO)C[C@@H]1C,3.6
C[C@H]1CN([C@@H](C)CO)S(=O)(=O)c2ccc(-c3ccc(F)cc3)cc2O[C@@H]1CN(C)C(=O)C1CCOCC1,-18.6
CC(C)C#Cc1cnc2c(c1)C(=O)N([C@H](C)CO)C[C@@H](C)[C@@H](CN(C)Cc1ccccn1)O2,4.6
Cc1ccc(C2CN(C)C3(C(=O)Nc4ccccc43)C23COc2ccccc2C3=O)cc1 (stereo unspecified),-295.3
CC(=O)N(C)C[C@@H]1Oc2cc(C#C[C@@H](C)O)ccc2S(=O)(=O)N([C@@H](C)CO)C[C@@H]1C,-1.6
N#CC1=C(N)Oc2c(ccc3cccnc23)C1c1ccccc1 (stereo unspecified),64.0*
COc1ccc(C(NC(C)=O)c2cc(Cl)c3cccnc3c2O)cc1 (stereo unspecified),71.5*
C[C@H]1CN([C@@H](C)CO)S(=O)(=O)c2ccc(-c3cncnc3)cc2O[C@H]1CN(C)Cc1ccccc1,-4.9
C[C@H](CO)N1C[C@H](C)[C@H](CN(C)S(C)(=O)=O)Oc2ncc(C#CC3(O)CCCC3)cc2C1=O,-7.3
COc1cccc(-c2cnc3c(c2)C(=O)N([C@@H](C)CO)C[C@@H](C)[C@@H](CN(C)Cc2cccnc2)O3)c1,-0.3
C[C@H]1CN([C@@H](C)CO)S(=O)(=O)c2ccc(-c3ccncc3)cc2O[C@@H]1CN(C)C(=O)C1CC1,-9.1
SMILES,miR-122 inh
C[C@H](O)C#Cc1ccc2c(c1)O[C@@H](CN(C)Cc1cccnc1)[C@H](C)CN([C@@H](C)CO)S2(=O)=O,6.8
C[C@@H]1CN([C@H](C)CO)C(=O)c2cc(C#Cc3ccccc3F)cnc2O[C@H]1CN(C)S(=O)(=O)c1ccccc1,2.2
COc1ccccc1C#Cc1ccc2c(c1)O[C@H](CN(C)Cc1cccnc1)[C@H](C)CN([C@@H](C)CO)S2(=O)=O,39.3*
CCCC#Cc1ccc2c(c1)O[C@H](CN(C)C(=O)CC)[C@H](C)CN([C@H](C)CO)S2(=O)=O,1.0
C[C@@H]1CN([C@@H](C)CO)S(=O)(=O)c2ccc(-c3ccccc3)cc2O[C@@H]1CN(C)Cc1cncnc1,0.6
COc1ccccc1CNS(=O)(=O)c1ccc(-c2cc(C)no2)cc1,-95.2
COCC#Cc1cnc2c(c1)C(=O)N([C@H](C)CO)C[C@H](C)[C@H](CN(C)C(=O)Cc1ccccc1)O2,-11.0
C[C@@H]1CN([C@H](C)CO)C(=O)Cc2cc(NS(=O)(=O)c3ccc(Cl)cc3)ccc2O[C@@H]1CN(C)C(=O)Nc1ccc(C(F)(F)F)cc1,-103.3
COc1ccc2[nH]c3c4c(ccc3c2c1)C(=O)C=CC4=O,41.6*
CC(C)C#Cc1cnc2c(c1)C(=O)N([C@@H](C)CO)C[C@@H](C)[C@@H](CN(C)Cc1ccccn1)O2,7.5
